Records with an inconclusive call do not appear. Activity calls are given as the source filed them. Unless noted, calls follow the shape of the dose curve; as a rule, active = well fitted curve in the direction sought with a large enough effect; inconclusive = small, poorly fitted or top-dose-only effect, or another doubt; inactive = no such curve, though single readings can be large; an effect the other way counts as inactive or inconclusive.
Experiments:
[1] = Cytotoxicity counterscreen for NFkB agonists and antagonists (AID 624476);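 also: cells exposed to compound for 48 hours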; also: potency is read from the fitted curve at half-maximal effect
[2] = qHTS Assay for Identification of Small Molecule Agonists for NFkB Signaling Pathway. (AID 624478);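 also: compounds tested together with TNF alpha at its EC50 of 10 pM; 0% is about no effect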
How it was run: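 Cells carrying an NFkB response element-driven beta-lactamase gene are co-treated with compound and 10 pM TNF alpha for 5 h, and reporter activity is then read as 460 and 530 nm fluorescence.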

[3] = qHTS Assay for Identification of Small Molecule Antagonists for NFkB Signaling Pathway. (AID 624479; calls by dose curve;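 also: pathway stimulated with TNF alpha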; also: potency is read from the fitted curve at half-maximal effect)
[4] = Cell Proliferation Assay against the HBL1 Cell Line (AID 651646); settings: HBL1 DLBCL cells; at 46.1 µM (top of the series);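 also: cells exposed to compound for 48 h before reading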
How it was run: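 HBL1 ABC DLBCL cells, 500/well in RPMI with 5% FBS, treated for 48 h at 37C. Viability read by CellTiter-Glo luminescence, normalized to DMSO as 100% and 9.2 uM bortezomib as 0%.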

[5] = Cell Proliferation Assay against the TMD8 Cell Line (Caspase readout at 16 hrs) (AID 651712); also: potency is read from the fitted curve at half-maximal effect
How it was run: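 TMD8 cells in RPMI with 5% FBS were treated with compound for 16 h at 37 C, then caspase 3/7 activation was read by Caspase-Glo luminescence. Percent activity was scaled to DMSO (0%) and 9.2 uM bortezomib final (100%).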

[6] = Cell Proliferation Assay against the TMD8 Cell Line (Caspase readout at 8 hrs) (AID 651713); also: potency is read from the fitted curve at half-maximal effect
How it was run: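 Percent activity derived from Caspase-Glo signal, DMSO set to 0% and bortezomib (9.2 uM final) to 100%. TMD8 cells were exposed to compound for 8 h in RPMI with 5% FBS.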

[7] = Cell Proliferation Assay against the TMD8 Cell Line (AID 651645); settings: TMD8 DLBCL cell line proliferation/viability; at 46.1 µM (top of the series);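 also: cells exposed to compound for 48 h before reading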
How it was run: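 Luminescent ATP read-out (CellTiter-Glo, 15 min RT) after 48 h compound exposure of log-growing TMD8 cells at 37C; percent activity scaled between DMSO as 100% and 9.2 uM bortezomib final as 0%.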

Row | Structure (SMILES) | Potency [1] | outcome [2] | Potency [3] | viability, percent of control [4] | Potency [5] | Potency [6] | viability (% of control) [7]
1 | O=C(O)[C@H](Cc1c[nH]c2ccccc12)N1C(=O)c2ccccc2C1=O | inactive | inactive | inactive | 130% | inactive | inactive | –
2 | COc1ccc(OC)c(-c2nnc3ccc(-c4ccc(OC)c(O[C@@H]5CCOC5)c4)nn23)c1 | inactive | inactive | – | 42.3% | 20.9 µM (active) | – | 15.1%
3 | CN1CCC(CNc2ccc3ncc(-c4cccc(OC(F)(F)F)c4)n3n2)CC1 | 26.4 µM (active) | inactive | 23.7 µM (active) | 3.91% | – | 23.5 µM (active) | 4.73%
4 | CC=C1NC(=O)[C@H]2CSSCCC=C[C@H](CC(=O)N[C@H](C(C)C)C(=O)N2)OC(=O)[C@H](C(C)C)NC1=O | 0.0935 µM (active) | inactive | inactive | 3.6% | – | – | –
5 | CCOc1cc2ncc(C#N)c(Nc3ccc(F)c(Cl)c3)c2cc1NC(=O)C=CCN(C)C | 20.9 µM (active) | inactive | 11.9 µM (active) | 2.39% | – | 16.6 µM (active) | -0.0881%
6 | O=C(NCCS(=O)(=O)c1ccc(C(F)(F)F)cn1)c1ccc(Cl)cc1 | inactive | inactive | inactive | 92% | inactive | inactive | –
7 | Cc1cn(-c2cc(NC(=O)c3ccc(C)c(Nc4nccc(-c5cccnc5)n4)c3)cc(C(F)(F)F)c2)cn1 | 9.35 µM (active) | inactive | 2.11 µM (active) | 14.5% | – | inactive | –
8 | COc1cc2ncnc(Nc3ccc(F)c(Cl)c3)c2cc1NC(=O)C=CCN1CCCCC1 | 20.9 µM (active) | inactive | 16.8 µM (active) | 0.0432% | – | 23.5 µM (active) | -0.755%
9 | CC[C@@H]1C(=O)N(C)c2cnc(Nc3ccc(C(=O)NC4CCN(C)CC4)cc3OC)nc2N1C1CCCC1 | 16.6 µM (active) | inactive | 13.3 µM (active) | 5.81% | 1.18 µM (active) | 29.6 µM (active) | –
10 | Nc1cc(C(F)(F)F)c(-c2cc(N3CCOCC3)nc(N3CCOCC3)n2)cn1 | 0.935 µM (active) | inactive | inactive | 16.8% | 2.09 µM (active) | 20.9 µM (active) | –
11 | CC(C)c1ccccc1Cc1cc(C(=O)Nc2ccc(S(=O)(=O)c3ccccc3C(C)(C)C)cc2)c(O)c(O)c1O | 14.8 µM (active) | inactive | 13.3 µM (active) | 21.6% | 6.62 µM (active) | – | –
12 | CCCCN1CCC(CNC(=O)c2c3n(c4ccccc24)CCCO3)CC1 | inactive | inactive | inactive | 93.7% | inactive | inactive | –
13 | Nc1ccccc1NC(=O)c1ccc(CNC(=O)OCc2cccnc2)cc1 | inactive | inactive | inactive | 4.18% | – | inactive | –
14 | CN1CCN(c2ccc3nc(-c4c(N)c5c(F)cccc5[nH]c4=O)[nH]c3c2)CC1 | 16.6 µM (active) | inactive | 0.421 µM (active) | 0.538% | – | 18.7 µM (active) | -0.299%
15 | C[C@]1(CO)CN(c2cc(C(=O)Nc3ccc4c(c3)-c3c(c(C(N)=O)nn3-c3ccc(F)cc3)CC4)c(Cl)cn2)C[C@@]1(C)CO | inactive | inactive | 5.95 µM (active) | 23.3% | 14.8 µM (active) | 16.6 µM (active) | –
16 | NC(=O)c1c(OCc2c(F)cc(Br)cc2F)nsc1NC(=O)NCCCCN1CCCC1 | inactive | inactive | – | 4.14% | inactive | – | 8.16%
17 | CCCCCN(CCC12CC3CC(CC(C3)C1)C2)C(=O)NCCCc1ccncc1 | 23.5 µM (active) | – | 21.1 µM (active) | 1.97% | – | 23.5 µM (active) | 1.96%
18 | C=C1C(=CC=C2CCC[C@]3(C)[C@@H]([C@H](C)C=C[C@H](C)C(C)C)CC[C@@H]23)C[C@@H](O)C[C@@H]1O | – | inactive | 21.1 µM (active) | – | – | – | –
19 | Cc1[nH]c2ccccc2c1CCNCc1ccc(C=CC(=O)NO)cc1 | 0.332 µM (active) | inactive | – | -0.0299% | 0.0332 µM (active) | – | 1.52%
20 | C=C1C(=CC=C2CCCC3(C)[C@@H]([C@H](C)C=CC=CC(O)(CC)CC)CC[C@@H]23)C[C@@H](O)C[C@@H]1O (some centres undefined) | 23.5 µM (active) | – | 16.8 µM (active) | 2.25% | – | – | 3.4%
21 | COC(=O)c1ccc2c(C(=Nc3ccc(N(C)C(=O)CN4CCN(C)CC4)cc3)c3ccccc3)c(O)[nH]c2c1 | 23.5 µM (active) | inactive | – | 2.34% | 0.469 µM (active) | 26.4 µM (active) | 1.41%
22 | Clc1ccc2ncc(-c3cccc(NC4CNC4)n3)n2c1 | – | inactive | 6.68 µM (active) | 34.2% | – | – | 1.46%
23 | CN1CCN(c2cc(C(=O)Nc3ccc4c(c3)-c3c(c(C(N)=O)nn3-c3ccc(F)cc3)CC4)c(Cl)cn2)CC1 | inactive | inactive | – | 0.345% | – | 33.2 µM (active) | –
24 | Nc1nccc(Oc2ccc(NC(=O)c3c[nH]cc(-c4ccc(F)cc4)c3=O)cc2F)c1Cl | 18.7 µM (active) | – | 5.95 µM (active) | 14.4% | inactive | inactive | –
25 | CCCCc1nc2cc(C=CC(=O)NO)ccc2n1CCN(CC)CC | 14.8 µM (active) | inactive | – | 1.9% | 0.332 µM (active) | inactive | –

Reference: PubChem BioAssay (NCATS)
